Calls of active or inactive are those of the source. The calls were made as follows: active = hit-call score of the fitted dose curve at least 0.9, where 1 is the maximum; inactive = score below 0.9.
assay: ATG_M_19_CIS: Attagene CIS-FACTORIAL HepG2 Assay for M19 Transcription Factor (Internal Marker) (AID 2282939); settings: HepG2 Attagene CIS-FACTORIAL M19 internal marker reporter; actives raise or lower the signal
Method in brief: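 Transfect HepG2 with MRTU reporter library → dose chemical, 24 h → isolate total RNA, reverse-transcribe with oligo(dT) → PCR, 6-FAM label, HpaI cut (2 h, 37 C) → capillary electrophoresis. Bidirectional fit vs DMSO.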

SMILES	outcome
Nc1ccc(-c2ccc(N)c(N)c2)cc1N	inactive
CCOP(O)OCC	inactive
C#CC1(O)CCCCC1	inactive
O=c1[nH]c(Cl)c(Cl)cc1Cl	inactive
CCC(C)c1cc(C(C)(C)C)cc(-n2nc3ccccc3n2)c1O (stereo unspecified)	inactive
[CH3][Sn]([Cl])([Cl])[Cl]	inactive
Nc1c(Cl)c(Cl)c(Cl)c(Cl)c1Cl	inactive
COC(=O)c1ccccc1S(=O)(=O)NC(=O)Nc1nc(C)cc(C)n1	inactive
Nc1ccccc1C(=O)OCCc1ccccc1	inactive
N#Cc1cccc(C#N)c1	inactive
O=C(O)CCCc1ccc(N(CCCl)CCCl)cc1	inactive
Nc1cc(Cl)cc(Cl)c1	inactive
COc1ncc(F)c2nc(S(=O)(=O)Nc3c(F)cccc3F)nn12	inactive
COC(C)(C)CCC[C@H](C)C/C=C/C(C)=C/C(=O)OC(C)C	inactive
[CH3][Sn]([CH3])([Cl])[Cl]	inactive
BrCBr	inactive
CCc1cccc(C)c1N(C(=O)CCl)[C@@H](C)COC	inactive
O=P1(NCCCl)OCCCN1CCCl (stereo unspecified)	inactive
CC(Cc1ccc(C(C)(C)C)cc1)CN1C[C@@H](C)O[C@@H](C)C1 (stereo partly specified)	inactive
O=C(O)c1cc[c]([Hg][Cl])cc1	inactive

SMILES	outcome
C[N+](C)(C)CC(=O)O	inactive
O=S(=O)(c1ccccc1)c1ccccc1	inactive
Clc1ccc(-c2ccccc2)cc1	inactive
CN(C)C(=O)C(c1ccccc1)c1ccccc1	inactive
C=CCc1ccc(OC(=O)Cc2ccccc2)c(OC)c1	inactive
O=P(O)(Oc1ccccc1)Oc1ccccc1	inactive
CC1CCCC1.[C-]#[O+].[C-]#[O+].[C-]#[O+].[Mn]	inactive
O=C(O)COc1ccccc1	inactive
[Cl][Sb]([Cl])[Cl]	inactive
CCC(=O)c1ccc(Cl)cc1	inactive
Cc1ccc(N(SC(F)(Cl)Cl)S(=O)(=O)N(C)C)cc1	inactive
CC1(C)CC(=O)CC(C)(C)N1[O]	inactive
SCc1ccco1	inactive
O=CNC(N1CCN(C(NC=O)C(Cl)(Cl)Cl)CC1)C(Cl)(Cl)Cl (stereo unspecified)	inactive
Oc1cc(Cl)ccc1Cl	inactive
O=[N+]([O-])c1cc(C(F)(F)F)c(Cl)c([N+](=O)[O-])c1Cl	inactive
C[C@]12CCC(=O)C(O)=C1CC[C@@H]1[C@@H]2CC[C@]2(C)C(=O)CC[C@@H]12	inactive
CSc1nc(N=[N+]=[N-])nc(NC(C)C)n1	inactive
O=[N+]([O-])O.O=[N+]([O-])O.[Cd]	inactive

assay: ATG_ERE_CIS: Attagene CIS-FACTORIAL HepG2 Assay for Estrogen Response Element (ERE) (AID 2282940); settings: HepG2 ERE cis-reporter, Attagene RNA transcript; actives raise or lower the signal
Method in brief: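 Transient MRTU transfection of human HepG2; cis-element promoters; 24 h dosing; total RNA → RT (oligo dT) → PCR → 6-FAM primer extension → HpaI digest → CE fluorescence. Bidirectional fit, DMSO baseline.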

SMILES	outcome	AC50
O=C(O)CCCc1ccc(N(CCCl)CCCl)cc1	inactive	–
COc1ncc(F)c2nc(S(=O)(=O)Nc3c(F)cccc3F)nn12	inactive	–
BrCBr	inactive	–
O=C(O)c1cc[c]([Hg][Cl])cc1	inactive	–
C[N+](C)(C)CC(=O)O	inactive	–
Clc1ccc(-c2ccccc2)cc1	–	55.7 µM (active)
O=P(O)(Oc1ccccc1)Oc1ccccc1	inactive	–
O=C(O)COc1ccccc1	inactive	–
SCc1ccco1	inactive	–
O=CNC(N1CCN(C(NC=O)C(Cl)(Cl)Cl)CC1)C(Cl)(Cl)Cl (stereo unspecified)	inactive	–
O=[N+]([O-])c1cc(C(F)(F)F)c(Cl)c([N+](=O)[O-])c1Cl	inactive	–
C[C@]12CCC(=O)C(O)=C1CC[C@@H]1[C@@H]2CC[C@]2(C)C(=O)CC[C@@H]12	–	16.8 µM (active)
CSc1nc(N=[N+]=[N-])nc(NC(C)C)n1	inactive	–

assay: ATG_Ets_CIS: Attagene CIS-FACTORIAL HepG2 Assay for human Erythroblast Transformation Specific (ETS) (AID 2282941); settings: HepG2 ETS cis-reporter transcription, actives raise or lower the signal
Method in brief: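 Bidirectional fit versus DMSO of reporter mRNA signal, detected by RT-PCR and capillary electrophoresis in HepG2 cells transiently transfected with cis-element reporters and dosed 24 h.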

SMILES	outcome
Nc1ccc(-c2ccc(N)c(N)c2)cc1N	inactive
CCOP(O)OCC	inactive
C#CC1(O)CCCCC1	inactive
O=c1[nH]c(Cl)c(Cl)cc1Cl	inactive
CCC(C)c1cc(C(C)(C)C)cc(-n2nc3ccccc3n2)c1O (stereo unspecified)	inactive
[CH3][Sn]([Cl])([Cl])[Cl]	inactive
Nc1c(Cl)c(Cl)c(Cl)c(Cl)c1Cl	inactive
COC(=O)c1ccccc1S(=O)(=O)NC(=O)Nc1nc(C)cc(C)n1	inactive
Nc1ccccc1C(=O)OCCc1ccccc1	inactive
N#Cc1cccc(C#N)c1	inactive
O=C(O)CCCc1ccc(N(CCCl)CCCl)cc1	inactive
Nc1cc(Cl)cc(Cl)c1	inactive
COc1ncc(F)c2nc(S(=O)(=O)Nc3c(F)cccc3F)nn12	inactive
COC(C)(C)CCC[C@H](C)C/C=C/C(C)=C/C(=O)OC(C)C	inactive
[CH3][Sn]([CH3])([Cl])[Cl]	inactive
BrCBr	inactive
CCc1cccc(C)c1N(C(=O)CCl)[C@@H](C)COC	inactive
O=P1(NCCCl)OCCCN1CCCl (stereo unspecified)	inactive
CC(Cc1ccc(C(C)(C)C)cc1)CN1C[C@@H](C)O[C@@H](C)C1 (stereo partly specified)	inactive
O=C(O)c1cc[c]([Hg][Cl])cc1	inactive

SMILES	outcome
C[N+](C)(C)CC(=O)O	inactive
O=S(=O)(c1ccccc1)c1ccccc1	inactive
Clc1ccc(-c2ccccc2)cc1	inactive
CN(C)C(=O)C(c1ccccc1)c1ccccc1	inactive
C=CCc1ccc(OC(=O)Cc2ccccc2)c(OC)c1	inactive
O=P(O)(Oc1ccccc1)Oc1ccccc1	inactive
CC1CCCC1.[C-]#[O+].[C-]#[O+].[C-]#[O+].[Mn]	inactive
O=C(O)COc1ccccc1	inactive
[Cl][Sb]([Cl])[Cl]	inactive
CCC(=O)c1ccc(Cl)cc1	inactive
Cc1ccc(N(SC(F)(Cl)Cl)S(=O)(=O)N(C)C)cc1	inactive
CC1(C)CC(=O)CC(C)(C)N1[O]	inactive
SCc1ccco1	inactive
O=CNC(N1CCN(C(NC=O)C(Cl)(Cl)Cl)CC1)C(Cl)(Cl)Cl (stereo unspecified)	inactive
Oc1cc(Cl)ccc1Cl	inactive
O=[N+]([O-])c1cc(C(F)(F)F)c(Cl)c([N+](=O)[O-])c1Cl	inactive
C[C@]12CCC(=O)C(O)=C1CC[C@@H]1[C@@H]2CC[C@]2(C)C(=O)CC[C@@H]12	inactive
CSc1nc(N=[N+]=[N-])nc(NC(C)C)n1	inactive
O=[N+]([O-])O.O=[N+]([O-])O.[Cd]	inactive
